Most compounds without a hit are left out; they make up all but 0.51% or so of the library.
CatS inh – inhibitors of human cathepsin S. P25774. recombinant cathepsin S, AMC dipeptide fluorescence, pooled mixtures. inhibition, %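 (tested at 5 µM per compound within 10-compound mixtures)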. 62,000 tested, 0.06% active; in the data active = inhibition above about 32%, passing the limit was not always enough
Target sequence (P25774 115-331 limits assumed): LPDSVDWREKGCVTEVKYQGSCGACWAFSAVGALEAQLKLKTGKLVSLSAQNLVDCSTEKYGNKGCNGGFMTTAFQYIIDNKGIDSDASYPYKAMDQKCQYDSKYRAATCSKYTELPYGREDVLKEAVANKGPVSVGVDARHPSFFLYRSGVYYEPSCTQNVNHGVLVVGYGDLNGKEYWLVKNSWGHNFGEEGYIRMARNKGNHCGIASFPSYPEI
ROCK2 blocker – inhibitors of human Rho kinase 2. purified ROCK2, Kinase-Glo ATP depletion luminescence. O75116. AID 604. 60,000 tested, 0.35% active. inhibition, % at 6 µM;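 active = inhibition above the screen-wide mean inhibition plus 3 SD, cut at about 18% in these data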
CatB mixtures – inhibitors of human cathepsin B in compound mixtures. Purified cathepsin B, AMC dipeptide fluorescence. AID 488. 62,000 tested, 0.06% active. inhibition, %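 (ten-compound pools at 5 µM per compound and 50 µM total)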; in the data active = inhibition above about 22%, passing the limit was not always enough
PKA kinase inh – inhibitors of human protein kinase A; inhibition, % at 6 µM; PKA Kemptide phosphorylation, Kinase-Glo ATP luminescence; AID 524; P17612; 65,000 tested, 0.1% active;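 active = inhibition above the screen-wide mean inhibition plus 3 SD, cut at about 21% in these data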
CatL block – blocks human cathepsin L protease activity. purified cathepsin L, fluorogenic substrate, fluorescence. P07711. 58,000 tested, 0.17% active. inhibition, %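 (tested at 10 µM)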; in the data active = inhibition above about 45%
Target sequence (P07711 114-288 limits assumed): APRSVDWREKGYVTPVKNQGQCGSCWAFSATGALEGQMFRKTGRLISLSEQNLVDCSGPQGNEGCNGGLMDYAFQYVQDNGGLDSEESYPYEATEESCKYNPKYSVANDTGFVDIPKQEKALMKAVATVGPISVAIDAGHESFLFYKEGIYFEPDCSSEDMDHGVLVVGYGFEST
Target sequence (P07711 292-333 limits assumed): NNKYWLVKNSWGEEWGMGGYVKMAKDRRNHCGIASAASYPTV
CatB inh – blocks human cathepsin B protease activity. P07858. purified cathepsin B, fluorogenic substrate, fluorescence. inhibition, %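 (tested at 10 µM)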. 63,000 tested, 0.1% active. AID 453; in the data active = inhibition above about 21%
Hits are given with their value; – = inactive; ? = inconclusive; · = no result given.

SMILES	CatS inh	ROCK2 blocker	CatB mixtures	PKA kinase inh	CatL block	CatB inh
Nc1ccc2[nH]ncc2c1	–	32	–	–	–	–
C=CCn1c(O)c(CN2CCOCC2)c(C)c(C#N)c1=O	–	–	–	–	103	–
Cc1ccc(C2NC(=O)c3c(sc4c3CCN(C)C4)N2)s1 (stereo not given)	–	–	–	–	55	–
COC1(OC)N=C(N)C2(C#N)C(c3ccc4c(c3)OCO4)C12C#N (stereo not given)	–	29	–	–	–	–
O=C(Nc1ccc2oc(-c3cccnc3)nc2c1)c1cccnc1	–	–	–	–	–	–
c1nc(N2CCOCC2)c2[nH]cnc2n1	·	26	·	–	·	·
COc1ccc(CCNC(=O)Cn2c(-c3nonc3N)nc3ccccc32)cc1OC	–	–	–	–	–	–
CCOC(=O)c1sc(=S)n(-c2cc(F)ccc2F)c1N	–	·	–	–	104	–
Nc1nonc1-c1noc(N2CCCCC2)n1	–	–	–	–	–	24
Cn1nnc2cc(C(=O)NCc3ccc4c(c3)OCO4)ccc21	–	–	–	–	–	–
O=C(NCc1ccco1)C(Cc1ccccc1)N1C(=O)C2C3C=CC(C3)C2C1=O (stereo not given)	–	–	–	–	54	–
COc1ccc(Cl)c(Cn2c(NCCCO)nc3c2c(=O)n(C)c(=O)n3C)c1	–	–	–	–	57	–
CCCCCn1c(CN2CCN(c3cc(Cl)ccc3C)CC2)nc2c1c(=O)[nH]c(=O)n2C	–	–	–	–	–	–
COc1cc(Cn2c(-c3nonc3N)nc3ccccc32)ccc1C	–	–	–	–	–	50
COc1ccccc1NC(=O)CCC(=O)O	·	–	–	–	–	33
Cc1[nH]c2ccccc2c1C(=O)CN1CCCCC1CCO (stereo not given)	–	–	–	–	–	–
Cn1c(CN2CCOCC2)c(C#N)c2ccccc21	–	–	–	–	–	–
O=C(CNC(=O)c1ccco1)OC(C(=O)c1ccccc1)c1ccccc1 (stereo not given)	–	–	?	–	78	–
NC(=O)c1sc2nc3c(c(-c4ccco4)c2c1N)CCC3	–	35	–	–	–	–
COC(=O)c1sc(Nc2ccccc2)nc1C	–	–	–	–	–	–
CCN(Cc1ccncc1)S(=O)(=O)c1ccc(C(C)=O)cc1	–	–	–	–	–	–
c1cn(CCCNc2ncnc3nc[nH]c23)cn1	–	40	–	–	–	–
Nc1nonc1-c1nc2ccccc2n1Cc1ccc(Cl)cc1	–	–	–	–	–	–
N#Cc1c(N)sc(=S)c2c1CCN(Cc1ccccc1)C2	75	–	–	–	47	80
CCOc1ccc(NS(=O)(=O)c2ccc(NS(C)(=O)=O)cc2)cc1	–	–	–	–	76	–
SMILES	CatS inh	ROCK2 blocker	CatB mixtures	PKA kinase inh	CatL block	CatB inh
N#Cc1nc(N2CCOCC2)nc(N2CCOCC2)n1	32	–	–	–	67	–
Cn1c(CSCc2ccc(Cl)c(Cl)c2)nnc1SCC(=O)Nc1nccs1	–	25	–	–	–	–
CCOC(=O)N1CCC(n2c(SCC(=O)Nc3nccs3)nc3ccsc3c2=O)CC1	–	·	–	–	–	–
O=C(CSc1nc2c(c(=O)n1-c1ccc(Cl)cc1)SCC2)Nc1ccc2c(c1)OCCO2	–	–	–	–	–	–
CCOc1ccc(NS(=O)(=O)c2ccc(OCC(=O)N3CCCC3)cc2)cc1	–	–	–	–	–	–
CC(C)Cn1c(=O)c(C2=NS(=O)(=O)c3ccccc3N2)c(O)c2ccccc21	–	–	–	–	–	–
CC(C)(C)OC(=O)N[C@@H](Cc1ccccc1)c1nnc(S(=O)(=O)Cc2ccccc2)o1	–	–	–	–	–	–
COC1(OC)N=C(N)C2(C#N)C(c3ccc(C)cc3)C12C#N (stereo not given)	–	–	–	–	–	–
Clc1ccccc1CNc1ncnc2nc[nH]c12	–	–	–	–	–	–
O=C(C1CCCN(S(=O)(=O)c2cccc3cccnc23)C1)N1CCN(c2ccc(F)cc2)CC1 (stereo not given)	–	–	–	–	–	–
CC(C)(C)C(=O)c1sc(Nc2ccccc2)nc1N	–	27	–	–	–	–
O=C(C(Cc1ccccc1)N1C(=O)C2C3C=CC(C3)C2C1=O)N1CCCCCC1 (stereo not given)	–	–	–	–	–	–
CCOC(=O)N1CCC(NC(=O)c2cc3ccccn3n2)CC1	–	–	–	–	–	–
CC(=O)c1ccc(OCC(O)COc2ccc(C(C)=O)cc2)cc1	–	19	–	–	–	–
c1ccc2c(-c3ccncc3)c[nH]c2c1	–	89	–	65	–	–
CCC(=O)Nc1ccc(C(=O)Cn2nc(C(=O)O)c3ccccc3c2=O)cc1	–	33	–	–	–	–
Cc1c(OC(=O)CNC(=O)OC(C)(C)C)ccc2c3c(c(=O)oc12)CCC3	–	–	–	–	–	–
COc1ccccc1S(=O)(=O)Cc1ccc(C(=O)NCCN2CCCCCC2)o1	–	–	–	–	50	–
CCn1c(-c2c[nH]c3ccccc23)n[nH]c1=S	–	–	–	–	–	–
Nc1nonc1C(=O)OCC(=O)N1CCOCC1	–	–	–	–	–	31
O=C(CN1CCC(n2nnc3cc(F)ccc32)CC1)Nc1ccccc1N1CCOCC1	·	–	·	–	·	·
C=CCn1c(SCc2c(C)noc2C)nnc1C1COc2ccccc2O1 (stereo not given)	–	–	–	–	–	–
COC(=O)c1cc(Br)c(=O)n(-c2cc(C)on2)c1	·	–	·	–	–	–
Cc1cc2ccccc2cc(C)c1=O	·	–	·	–	–	–
COc1ccc(C(=O)c2no[n+]([O-])c2C(=O)c2ccc(OC)cc2)cc1	–	–	37	–	–	31
SMILES	CatS inh	ROCK2 blocker	CatB mixtures	PKA kinase inh	CatL block	CatB inh
O=C(Cn1nnc(-c2ccccc2F)n1)Nc1ccc(S(=O)(=O)NC2CCCC2)cc1	–	–	–	–	–	–
CCOC(=O)c1sc2nc(-c3ccco3)c3c(c2c1N)CC(C)(C)OC3	–	–	–	–	–	–
Cc1onc(-c2ccccc2)c1C(=O)N1CCN(C/C=C/c2ccccc2)CC1	–	22	–	–	–	–
Cc1nccn1-c1cc(C(C)C)c(C#N)c2nc3ccccc3n12	·	–	·	–	–	–
CCCCOc1ccccc1NC(=O)Cn1c(-c2nonc2N)nc2ccccc21	–	–	–	–	60	54
CSc1ccc(N2C(=O)NC3(CCCCC3)C2=O)cc1	–	–	–	–	–	–
COC(=O)c1ccc2c(c1)NC(=O)C(N1CCCCC1)S2 (stereo not given)	–	·	–	–	–	–
CCOc1ccc(CCNC(=O)Cn2c(-c3nonc3N)nc3ccccc32)cc1OCC	–	–	51	–	52	65
COc1nc(C)nc2c1sc(=S)n2C	–	–	–	–	–	–
Nc1ccc2ncccc2c1N	·	–	·	–	79	–
Cc1ccc(NC(=O)CCn2nc(C)cc2C)c(C)c1	–	–	–	–	–	–
O=C1CC(c2ccccc2)n2nc(N3C(=O)c4ccccc4C3=O)nc2N1 (stereo not given)	·	–	·	–	–	–

Screening data deposited in PubChem BioAssay by several laboratories.
